The values that follow come from ChEMBL document CHEMBL1961873, “Compounds: GSK PKIS; Assays: Nanosyn kinase panel” (2012).

Test [1] has as its target High affinity nerve growth factor receptor (Homo sapiens) (UniProt P04629). The note with it: at 1 µM.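 Further: each value is the mean percent inhibition of TRKA.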
The target of test [2] is BDNF/NT-3 growth factors receptor (Homo sapiens) (UniProt Q16620). The note with it: at 0.1 µM.
Test [3] shares this target. The note with it: at 1 µM.
In test [4] the target is NT-3 growth factor receptor (Homo sapiens) (UniProt Q16288). The note with it: at 0.1 µM.
The target is the same in test [5]. The note with it: at 1 µM.
Test [6] concerns the target T1, Tyrosine-protein kinase TXK (Homo sapiens) (UniProt P42681).
T1 sequence (whole entry): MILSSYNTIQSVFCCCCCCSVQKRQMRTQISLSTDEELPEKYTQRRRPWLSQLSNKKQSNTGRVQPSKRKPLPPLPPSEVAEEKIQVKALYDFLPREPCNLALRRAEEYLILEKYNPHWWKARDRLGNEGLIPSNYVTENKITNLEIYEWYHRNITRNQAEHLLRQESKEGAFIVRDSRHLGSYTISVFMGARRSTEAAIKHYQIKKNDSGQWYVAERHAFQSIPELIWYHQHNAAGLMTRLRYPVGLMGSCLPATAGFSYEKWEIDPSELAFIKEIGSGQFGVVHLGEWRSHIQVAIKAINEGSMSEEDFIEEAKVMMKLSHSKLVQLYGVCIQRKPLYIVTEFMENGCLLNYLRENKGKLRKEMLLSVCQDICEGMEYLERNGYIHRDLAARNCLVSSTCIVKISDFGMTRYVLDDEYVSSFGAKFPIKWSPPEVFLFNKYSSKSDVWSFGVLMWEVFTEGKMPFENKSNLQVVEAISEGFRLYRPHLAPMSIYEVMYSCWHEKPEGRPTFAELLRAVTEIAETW
The note with it: at 0.1 µM.

The target in test [7] is T1, Tyrosine-protein kinase TXK (Homo sapiens). The note with it: at 1 µM.
For test [8], the target named is Non-receptor tyrosine-protein kinase TYK2 (Homo sapiens) (UniProt P29597). The note with it: at 0.1 µM.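 Further: each value is a mean of the inhibition readings.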
Test [9] has as its target T2, Dual specificity protein kinase TTK (Homo sapiens) (UniProt P33981).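 Further: reported figures are mean TTK inhibition at 1 µM.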
T2 sequence (whole entry): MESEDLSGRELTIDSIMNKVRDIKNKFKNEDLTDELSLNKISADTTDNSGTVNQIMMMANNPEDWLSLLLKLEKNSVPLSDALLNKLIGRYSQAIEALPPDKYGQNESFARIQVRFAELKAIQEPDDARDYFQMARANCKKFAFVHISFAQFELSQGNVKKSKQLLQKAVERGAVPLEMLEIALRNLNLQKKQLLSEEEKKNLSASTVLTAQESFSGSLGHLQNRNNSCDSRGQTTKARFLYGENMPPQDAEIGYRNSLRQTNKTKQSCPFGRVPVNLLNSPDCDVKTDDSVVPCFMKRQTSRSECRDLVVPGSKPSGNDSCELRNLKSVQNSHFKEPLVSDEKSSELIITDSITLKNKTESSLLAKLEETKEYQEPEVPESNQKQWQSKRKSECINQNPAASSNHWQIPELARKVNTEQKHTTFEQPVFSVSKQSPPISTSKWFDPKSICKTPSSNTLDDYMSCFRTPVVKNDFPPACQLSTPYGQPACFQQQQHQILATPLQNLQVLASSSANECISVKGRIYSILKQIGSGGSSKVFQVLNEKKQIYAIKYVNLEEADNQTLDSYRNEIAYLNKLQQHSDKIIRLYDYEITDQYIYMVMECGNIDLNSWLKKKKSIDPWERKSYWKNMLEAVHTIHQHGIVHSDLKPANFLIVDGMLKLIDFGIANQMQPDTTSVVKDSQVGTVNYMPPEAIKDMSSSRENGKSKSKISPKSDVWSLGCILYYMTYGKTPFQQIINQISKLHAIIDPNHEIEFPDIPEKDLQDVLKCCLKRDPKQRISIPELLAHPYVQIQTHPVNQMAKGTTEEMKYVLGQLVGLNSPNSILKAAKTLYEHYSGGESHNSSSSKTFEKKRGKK
The note with it: at 1 µM.

In test [10] the target is T3, Aurora kinase A (Homo sapiens) (UniProt O14965).
T3 sequence (whole entry): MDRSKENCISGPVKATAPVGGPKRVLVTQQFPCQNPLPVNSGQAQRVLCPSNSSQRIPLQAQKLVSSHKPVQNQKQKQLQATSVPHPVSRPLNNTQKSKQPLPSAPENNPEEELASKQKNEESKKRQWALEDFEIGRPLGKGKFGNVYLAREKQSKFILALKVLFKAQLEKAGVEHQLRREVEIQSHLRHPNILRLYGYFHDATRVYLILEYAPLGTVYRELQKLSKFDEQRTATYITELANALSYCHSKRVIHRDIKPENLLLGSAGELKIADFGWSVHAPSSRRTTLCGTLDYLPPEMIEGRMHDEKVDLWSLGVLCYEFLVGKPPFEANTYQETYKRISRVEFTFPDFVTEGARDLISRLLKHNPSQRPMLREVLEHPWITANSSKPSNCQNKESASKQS
The note with it: at 0.1 µM.

Test [11] concerns the target T3, Aurora kinase A (Homo sapiens). The note with it: at 1 µM.
The target of test [12] is Aurora kinase B (Homo sapiens) (UniProt Q96GD4). The note with it: at 0.1 µM.
Test [13] has the same target. The note with it: at 1 µM.
Test [14] has as its target T4, Aurora kinase C (Homo sapiens) (UniProt Q9UQB9).
T4 sequence (whole entry): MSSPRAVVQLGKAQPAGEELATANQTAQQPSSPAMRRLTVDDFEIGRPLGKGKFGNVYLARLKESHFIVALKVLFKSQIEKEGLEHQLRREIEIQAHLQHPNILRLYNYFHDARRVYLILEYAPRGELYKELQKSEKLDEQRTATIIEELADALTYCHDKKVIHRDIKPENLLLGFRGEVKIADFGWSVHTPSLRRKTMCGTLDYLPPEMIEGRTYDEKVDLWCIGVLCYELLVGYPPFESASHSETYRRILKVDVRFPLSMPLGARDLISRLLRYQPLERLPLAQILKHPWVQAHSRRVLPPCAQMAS
The note with it: at 0.1 µM.

For test [15], the target named is T4, Aurora kinase C (Homo sapiens). The note with it: at 1 µM.
Test [16] addresses Serine/threonine-protein kinase 10 (Homo sapiens) (UniProt O94804). The note with it: at 0.1 µM.
Test [17] has the same target. The note with it: at 1 µM.
Test [18] concerns the target T5, Mitogen-activated protein kinase kinase kinase kinase 2 (Homo sapiens) (UniProt Q12851).
T5 sequence (whole entry): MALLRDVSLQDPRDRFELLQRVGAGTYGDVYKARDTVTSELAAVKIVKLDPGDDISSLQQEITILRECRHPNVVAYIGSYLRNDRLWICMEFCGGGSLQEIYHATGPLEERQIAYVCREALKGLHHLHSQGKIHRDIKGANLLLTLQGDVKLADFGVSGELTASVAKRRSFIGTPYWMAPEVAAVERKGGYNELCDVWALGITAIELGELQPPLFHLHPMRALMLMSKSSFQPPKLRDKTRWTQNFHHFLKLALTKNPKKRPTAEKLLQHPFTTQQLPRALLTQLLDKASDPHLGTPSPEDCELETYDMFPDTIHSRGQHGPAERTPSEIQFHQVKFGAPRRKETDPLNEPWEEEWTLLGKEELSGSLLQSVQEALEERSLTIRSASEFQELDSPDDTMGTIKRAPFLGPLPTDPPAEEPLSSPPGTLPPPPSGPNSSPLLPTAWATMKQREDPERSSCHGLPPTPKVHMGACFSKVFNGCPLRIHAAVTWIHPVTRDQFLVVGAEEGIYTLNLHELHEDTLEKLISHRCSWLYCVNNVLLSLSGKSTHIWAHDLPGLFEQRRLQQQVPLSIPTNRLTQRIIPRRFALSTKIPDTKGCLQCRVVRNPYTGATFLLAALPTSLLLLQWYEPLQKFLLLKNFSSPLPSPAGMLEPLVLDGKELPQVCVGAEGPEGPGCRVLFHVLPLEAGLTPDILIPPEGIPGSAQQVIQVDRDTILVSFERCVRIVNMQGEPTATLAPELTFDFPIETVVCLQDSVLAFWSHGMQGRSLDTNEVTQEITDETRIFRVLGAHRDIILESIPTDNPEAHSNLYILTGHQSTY
The note with it: at 0.1 µM.

The target in test [19] is T5, Mitogen-activated protein kinase kinase kinase kinase 2 (Homo sapiens). The note with it: at 1 µM.
Test [20] has as its target Mitogen-activated protein kinase kinase kinase kinase 4 (Homo sapiens) (UniProt O95819). The note with it: at 0.1 µM.

Chain of High affinity nerve growth factor receptor (Homo sapiens) (P04629 33-796 limits assumed): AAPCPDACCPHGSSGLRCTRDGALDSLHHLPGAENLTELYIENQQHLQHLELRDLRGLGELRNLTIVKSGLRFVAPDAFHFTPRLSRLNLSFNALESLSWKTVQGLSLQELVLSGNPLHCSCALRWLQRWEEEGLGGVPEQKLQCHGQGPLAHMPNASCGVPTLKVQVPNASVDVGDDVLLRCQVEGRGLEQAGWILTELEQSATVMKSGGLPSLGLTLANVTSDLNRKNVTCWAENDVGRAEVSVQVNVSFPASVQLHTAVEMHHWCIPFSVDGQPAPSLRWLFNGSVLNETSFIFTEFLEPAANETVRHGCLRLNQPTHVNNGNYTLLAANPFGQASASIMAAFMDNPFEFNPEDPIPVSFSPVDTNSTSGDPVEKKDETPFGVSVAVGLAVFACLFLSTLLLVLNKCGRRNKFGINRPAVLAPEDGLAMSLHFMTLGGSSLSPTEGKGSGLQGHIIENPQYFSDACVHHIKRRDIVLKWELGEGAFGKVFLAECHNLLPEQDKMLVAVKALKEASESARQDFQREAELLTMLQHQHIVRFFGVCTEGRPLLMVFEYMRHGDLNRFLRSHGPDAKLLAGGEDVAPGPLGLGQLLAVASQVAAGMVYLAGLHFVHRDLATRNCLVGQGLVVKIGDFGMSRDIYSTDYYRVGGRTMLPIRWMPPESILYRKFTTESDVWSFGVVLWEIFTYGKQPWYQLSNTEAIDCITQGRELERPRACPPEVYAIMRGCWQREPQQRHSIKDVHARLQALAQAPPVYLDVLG
Chain of BDNF/NT-3 growth factors receptor (Homo sapiens) (Q16620 32-822 limits assumed): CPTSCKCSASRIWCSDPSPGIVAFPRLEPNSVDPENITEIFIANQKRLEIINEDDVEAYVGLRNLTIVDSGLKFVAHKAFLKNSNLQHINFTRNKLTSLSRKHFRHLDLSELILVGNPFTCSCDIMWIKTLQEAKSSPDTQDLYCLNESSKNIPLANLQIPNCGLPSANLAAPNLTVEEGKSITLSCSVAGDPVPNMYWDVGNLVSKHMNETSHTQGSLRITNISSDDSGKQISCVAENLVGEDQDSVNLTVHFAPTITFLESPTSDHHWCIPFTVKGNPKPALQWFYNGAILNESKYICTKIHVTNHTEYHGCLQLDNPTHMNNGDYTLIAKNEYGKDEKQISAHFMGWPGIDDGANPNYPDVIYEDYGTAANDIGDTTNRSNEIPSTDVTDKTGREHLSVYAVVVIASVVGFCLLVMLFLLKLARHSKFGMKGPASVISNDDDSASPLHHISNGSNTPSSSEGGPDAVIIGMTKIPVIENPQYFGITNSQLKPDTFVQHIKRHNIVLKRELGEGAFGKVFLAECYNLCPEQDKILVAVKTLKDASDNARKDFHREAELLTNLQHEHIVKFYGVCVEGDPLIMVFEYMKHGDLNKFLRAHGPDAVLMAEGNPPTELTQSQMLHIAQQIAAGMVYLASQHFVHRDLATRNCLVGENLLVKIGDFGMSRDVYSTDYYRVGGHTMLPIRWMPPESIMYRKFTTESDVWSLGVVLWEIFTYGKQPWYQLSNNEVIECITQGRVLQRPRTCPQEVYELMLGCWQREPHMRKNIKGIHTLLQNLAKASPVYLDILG
Chain of NT-3 growth factor receptor (Homo sapiens) (Q16288 32-839 limits assumed): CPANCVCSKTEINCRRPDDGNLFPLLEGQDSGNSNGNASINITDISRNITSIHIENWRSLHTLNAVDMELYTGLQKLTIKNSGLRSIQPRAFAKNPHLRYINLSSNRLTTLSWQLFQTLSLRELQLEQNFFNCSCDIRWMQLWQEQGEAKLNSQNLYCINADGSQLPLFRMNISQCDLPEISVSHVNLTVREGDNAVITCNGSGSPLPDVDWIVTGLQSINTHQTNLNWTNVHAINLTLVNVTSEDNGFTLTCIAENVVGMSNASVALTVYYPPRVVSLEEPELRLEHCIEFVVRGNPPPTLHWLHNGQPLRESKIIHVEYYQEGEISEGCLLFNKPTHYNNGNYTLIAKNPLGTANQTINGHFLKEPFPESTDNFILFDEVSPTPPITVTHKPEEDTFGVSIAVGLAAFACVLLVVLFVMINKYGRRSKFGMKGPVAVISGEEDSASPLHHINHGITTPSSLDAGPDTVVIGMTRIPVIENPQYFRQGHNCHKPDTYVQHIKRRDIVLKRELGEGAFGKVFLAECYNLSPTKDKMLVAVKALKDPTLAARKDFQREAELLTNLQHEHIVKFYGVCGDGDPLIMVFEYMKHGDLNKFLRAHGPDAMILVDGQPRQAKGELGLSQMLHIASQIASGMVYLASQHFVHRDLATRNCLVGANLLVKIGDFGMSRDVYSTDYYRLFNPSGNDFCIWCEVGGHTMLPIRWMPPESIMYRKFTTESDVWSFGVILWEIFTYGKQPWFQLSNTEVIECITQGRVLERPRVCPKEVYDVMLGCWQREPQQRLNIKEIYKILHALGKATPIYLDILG
Chain of Non-receptor tyrosine-protein kinase TYK2 (Homo sapiens) (P29597 whole entry): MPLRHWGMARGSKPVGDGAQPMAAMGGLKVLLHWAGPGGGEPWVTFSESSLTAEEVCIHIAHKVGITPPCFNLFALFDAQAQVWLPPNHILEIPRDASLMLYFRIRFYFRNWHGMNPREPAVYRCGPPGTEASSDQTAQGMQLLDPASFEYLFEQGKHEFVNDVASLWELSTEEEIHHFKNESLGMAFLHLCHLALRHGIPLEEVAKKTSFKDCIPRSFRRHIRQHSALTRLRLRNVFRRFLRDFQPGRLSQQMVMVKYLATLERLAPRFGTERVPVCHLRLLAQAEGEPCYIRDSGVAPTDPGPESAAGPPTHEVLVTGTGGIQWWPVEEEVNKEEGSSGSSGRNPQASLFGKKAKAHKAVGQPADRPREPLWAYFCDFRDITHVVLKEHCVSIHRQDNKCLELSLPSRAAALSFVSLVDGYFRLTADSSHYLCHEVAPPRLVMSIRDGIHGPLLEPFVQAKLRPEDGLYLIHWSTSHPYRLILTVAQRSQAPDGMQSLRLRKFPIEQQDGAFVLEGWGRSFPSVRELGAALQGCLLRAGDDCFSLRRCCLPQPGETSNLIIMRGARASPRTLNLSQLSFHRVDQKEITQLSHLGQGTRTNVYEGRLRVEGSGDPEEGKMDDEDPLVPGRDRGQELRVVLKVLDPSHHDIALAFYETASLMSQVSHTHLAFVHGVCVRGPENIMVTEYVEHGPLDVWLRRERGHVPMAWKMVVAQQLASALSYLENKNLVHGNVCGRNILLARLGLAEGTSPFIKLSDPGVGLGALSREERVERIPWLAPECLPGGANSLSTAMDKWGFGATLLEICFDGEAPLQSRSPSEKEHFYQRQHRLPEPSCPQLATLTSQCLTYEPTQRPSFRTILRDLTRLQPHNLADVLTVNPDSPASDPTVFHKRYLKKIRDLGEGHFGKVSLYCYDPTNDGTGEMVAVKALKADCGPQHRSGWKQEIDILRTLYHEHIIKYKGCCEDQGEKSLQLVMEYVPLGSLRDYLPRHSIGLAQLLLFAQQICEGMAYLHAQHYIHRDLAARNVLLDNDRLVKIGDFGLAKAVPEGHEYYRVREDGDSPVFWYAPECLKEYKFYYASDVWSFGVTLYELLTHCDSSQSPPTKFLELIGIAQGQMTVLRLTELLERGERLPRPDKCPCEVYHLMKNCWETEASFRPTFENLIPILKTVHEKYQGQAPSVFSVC
Chain of Aurora kinase B (Homo sapiens) (Q96GD4 whole entry): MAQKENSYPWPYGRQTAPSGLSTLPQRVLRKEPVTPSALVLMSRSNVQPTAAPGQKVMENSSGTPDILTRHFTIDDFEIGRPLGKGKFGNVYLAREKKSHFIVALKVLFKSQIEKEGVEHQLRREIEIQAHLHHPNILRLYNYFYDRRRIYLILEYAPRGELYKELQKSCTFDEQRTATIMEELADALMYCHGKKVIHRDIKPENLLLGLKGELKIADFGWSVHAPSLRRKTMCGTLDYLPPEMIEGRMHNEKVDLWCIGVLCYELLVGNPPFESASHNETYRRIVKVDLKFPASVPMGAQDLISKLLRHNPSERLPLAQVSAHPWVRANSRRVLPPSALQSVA
Chain of Serine/threonine-protein kinase 10 (Homo sapiens) (O94804 whole entry, looked up): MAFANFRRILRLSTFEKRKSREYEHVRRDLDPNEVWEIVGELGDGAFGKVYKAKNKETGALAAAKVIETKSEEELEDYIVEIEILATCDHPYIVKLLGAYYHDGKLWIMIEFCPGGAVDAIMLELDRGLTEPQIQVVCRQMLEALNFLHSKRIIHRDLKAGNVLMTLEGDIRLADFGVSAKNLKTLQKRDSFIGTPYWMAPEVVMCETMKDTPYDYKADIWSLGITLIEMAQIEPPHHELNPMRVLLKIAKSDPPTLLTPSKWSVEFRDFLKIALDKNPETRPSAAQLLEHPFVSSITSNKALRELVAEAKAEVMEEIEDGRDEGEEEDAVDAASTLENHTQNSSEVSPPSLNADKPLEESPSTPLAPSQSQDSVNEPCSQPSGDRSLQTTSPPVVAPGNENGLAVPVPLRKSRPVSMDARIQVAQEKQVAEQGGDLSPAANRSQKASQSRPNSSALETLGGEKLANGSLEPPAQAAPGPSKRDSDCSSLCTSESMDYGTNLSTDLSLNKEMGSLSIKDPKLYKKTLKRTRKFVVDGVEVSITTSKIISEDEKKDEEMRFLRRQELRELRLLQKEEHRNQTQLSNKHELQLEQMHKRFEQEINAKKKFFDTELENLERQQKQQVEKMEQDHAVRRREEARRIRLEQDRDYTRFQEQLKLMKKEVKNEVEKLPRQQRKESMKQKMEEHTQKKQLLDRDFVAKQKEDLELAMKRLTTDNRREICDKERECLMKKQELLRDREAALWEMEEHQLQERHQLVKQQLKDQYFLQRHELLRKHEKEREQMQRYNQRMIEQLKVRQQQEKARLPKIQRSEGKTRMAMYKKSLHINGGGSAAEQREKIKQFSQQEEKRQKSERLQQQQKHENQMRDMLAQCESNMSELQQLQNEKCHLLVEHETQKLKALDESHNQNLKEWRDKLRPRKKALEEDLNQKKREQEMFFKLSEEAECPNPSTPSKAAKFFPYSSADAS

For `Clc1ccc(CNc2nccc(-c3cnn4ncccc34)n2)cc1`, the inhibition (in general, the drop in the measured response relative to a control, in per cent) in [1] is 1.03%; in test [2] it was 0.46%; in test [3], 1.45%; in test [4], 0.37%; in test [5], 2.98%; in test [6], 2.07%. The inhibition in test [7] is 6.82%; in test [8] it was -1.15%; in [9] it was 10.5%; in [10], 0.34%; in [11], 10.8%; in test [12], -0.06%. Further, the inhibition in test [13] came out at 8.64%; in [14], 2.6%; in test [15] it was 4.42%; in test [16], 2.66%; in test [17], 6.27%; in [18], 2.75%. Besides, the figures for the inhibition in test [19] and in test [20] were 9.93% and 3.91%, respectively.

`Fc1ccc(-c2ncn(CCCN3CCOCC3)c2-c2ccncc2)cc1`: the inhibition in test [1] was -2.74%; in test [2], -0.51%; in test [3], -1.43%; in [4], -0.42%; in [5], -2.77%; in test [6], 1.42%. For the same compound, the inhibition in test [7] was 2%; in test [8], 1.6%; in test [9] it was 5.54%; in test [10], -0.48%; in test [11], 3.87%; in test [12], 0.52%. For the same compound, the inhibition in test [13] was 5.52%; in test [14], -0.04%; in [15], 10.1%; in [16], 1.1%; in [17], 3.83%; in test [18], 2.31%. Besides, the inhibition was 1.14% in [19] and 2.27% in test [20].

As to `CCc1cccc(CC)c1/C=C/c1cncc(C(=O)NC)c1`, the inhibition in [1] is 1.65%; in test [2], 1.04%; in test [3], 3.79%; in test [4], 1.36%; in test [5] it was 3.49%; in test [6], 3.65%. In addition, the inhibition in [7] was 8.4%; in test [8], -7.46%; in [9], -0.69%; in test [10] it was 2.26%; in test [11], 6.42%; in test [12] it was -0.55%. The inhibition was determined as 6.73% in test [13]; 0.82% in test [14]; 11.7% in [15]; 1.38% in [16]; 5.08% in [17]; 0.77% in [18]. Further, the inhibition in test [19] is 0.32%; in [20] it was 1.73%.
